{"source": "the OligoGym collection", "data": [{"target": "NKPD1", "experiment": "pooled miR-30 sensor sort-seq; sequence = guide strand", "conditions": "shRNA", "values": [{"sequence": "TCGCACATGAAACCCAGCTGGC", "sensor-assay potency score (higher = more potent)": -0.962}, {"sequence": "AAAAGGAACTGCACGTTCCTGC", "sensor-assay potency score (higher = more potent)": -0.361}, {"sequence": "TCTCGCGGTACAACAGGTCGTC", "sensor-assay potency score (higher = more potent)": -0.615}, {"sequence": "TTACGAACAGGTGCTTGCCCAC", "sensor-assay potency score (higher = more potent)": -0.968}, {"sequence": "TACAACAGGTCGTCGCGGCTCT", "sensor-assay potency score (higher = more potent)": -0.332}, {"sequence": "TACTCGTAGAGGCAGTCGCGCT", "sensor-assay potency score (higher = more potent)": -1.54}, {"sequence": "TTGAGCAGGCTGCCGCTCGGGC", "sensor-assay potency score (higher = more potent)": -0.937}, {"sequence": "TTGAGCGCGCTGACGGCTCGGA", "sensor-assay potency score (higher = more potent)": -0.211}]}, {"target": "NLGN1", "experiment": "pooled miR-30 sensor sort-seq; sequence = guide strand", "conditions": "shRNA", "values": [{"sequence": "TTGTTGTTTGGGATCATCCTGC", "sensor-assay potency score (higher = more potent)": 0.229}, {"sequence": "TTGGTATGAATGAATTTCGTGT", "sensor-assay potency score (higher = more potent)": -0.285}, {"sequence": "TTGCTCGTTGAAAAAGTCCTTT", "sensor-assay potency score (higher = more potent)": -0.525}, {"sequence": "TTGTTGTAGAGGTATACTGAGA", "sensor-assay potency score (higher = more potent)": -1.34}, {"sequence": "TTTATTTCACACAATGACCAGT", "sensor-assay potency score (higher = more potent)": 0.0352}, {"sequence": "TATCTGAAACATTGCAACCAAC", "sensor-assay potency score (higher = more potent)": -1.43}, {"sequence": "TAACATTATATCATAGTTGAGA", "sensor-assay potency score (higher = more potent)": -0.468}, {"sequence": "TAAATTTCCAGTACCTTCCATA", "sensor-assay potency score (higher = more potent)": -0.487}, {"sequence": "TAGCATTGGACTAATAGTCATT", "sensor-assay potency score (higher = more potent)": -0.504}, {"sequence": "TGAGGTACCAACTCCAACCAGA", "sensor-assay potency score (higher = more potent)": 0.0181}, {"sequence": "TTGGTCAACAAGTTCTTTGTAA", "sensor-assay potency score (higher = more potent)": 0.00294}]}, {"target": "NLRP2", "experiment": "pooled miR-30 sensor sort-seq; sequence = guide strand", "conditions": "shRNA", "values": [{"sequence": "TTCAATATATACCTGCACCTAT", "sensor-assay potency score (higher = more potent)": -0.184}, {"sequence": "TATACCTGCACCTATTGTCTTT", "sensor-assay potency score (higher = more potent)": -0.461}, {"sequence": "TTTTTGAACACCACTCTCTGGA", "sensor-assay potency score (higher = more potent)": 0.671}, {"sequence": "TACAACTTATGTCGCATCGCAG", "sensor-assay potency score (higher = more potent)": -0.571}, {"sequence": "TTTCTCAGTATCAATAATCAGT", "sensor-assay potency score (higher = more potent)": -0.723}, {"sequence": "TTACAGTCTTGTGACCTCGAAG", "sensor-assay potency score (higher = more potent)": -1.08}, {"sequence": "TTTTTCTTCTATTTCTTCCAGC", "sensor-assay potency score (higher = more potent)": -0.106}, {"sequence": "TTCTGTTTTGAAGCGCTCCAGC", "sensor-assay potency score (higher = more potent)": -0.763}, {"sequence": "TTCGTCTTCAATATATACCTGC", "sensor-assay potency score (higher = more potent)": 0.466}, {"sequence": "TTTCTGTAAACGCTTGTGCTTC", "sensor-assay potency score (higher = more potent)": -0.408}, {"sequence": "TATTTCTTTGAACTGAGCCATC", "sensor-assay potency score (higher = more potent)": -1.26}, {"sequence": "AAGTCATCTATTTTCAACCTGA", "sensor-assay potency score (higher = more potent)": 0.0295}]}, {"target": "NLRP3", "experiment": "pooled miR-30 sensor sort-seq; sequence = guide strand", "conditions": "shRNA", "values": [{"sequence": "TGTGATGACAACAACACCCGAT", "sensor-assay potency score (higher = more potent)": 0.603}, {"sequence": "TCAAACAGCAACTCCATCTTAA", "sensor-assay potency score (higher = more potent)": -0.477}, {"sequence": "TTGTCTAATTCCAACACCTGAA", "sensor-assay potency score (higher = more potent)": -0.802}, {"sequence": "TAGATCCACATGGTCTGCCTTC", "sensor-assay potency score (higher = more potent)": -0.905}, {"sequence": "TTACAAATAGAGATTCTCGAAA", "sensor-assay potency score (higher = more potent)": -0.224}, {"sequence": "TTCTCTGTCTGACCCCTCGGGA", "sensor-assay potency score (higher = more potent)": -1.19}, {"sequence": "TTGAAGTCGATCATTAGCGTGG", "sensor-assay potency score (higher = more potent)": 0.548}, {"sequence": "TTGGCTTTCACTTCAATCCATT", "sensor-assay potency score (higher = more potent)": -0.825}, {"sequence": "TTTTGGAACAGGTTCATCCTCA", "sensor-assay potency score (higher = more potent)": -0.144}]}]}
